VCAM1 TNFa inh: inhibitors of TNFa-induced VCAM1 expression, primary screen, imaging, HUVEC, TNFa stimulus, immunofluorescence; HUVEC TNFa-induced VCAM-1 immunofluorescence, high-content imaging; inhibition, % at 2 µM; actives 0.48% (n = 95,000); AID 802, 2007;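 active means inhibition above the batch mean plus 3 SD, with images confirmed as a hit by eye, cut at about 37% in these data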;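 further: 0% = TNF-stimulated DMSO wells and 100% = unstimulated control wells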
E-sel TNF inh: E-selectin induction blockers in HUVEC – imaging, immunofluorescence, high content, primary screen. HUVEC TNFa-induced E-selectin immunofluorescence. inhibition, % at 2 µM. actives 0.71% (n = 120,000);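 active means inhibition above the batch mean plus 3 SD, and confirmed as a hit on visual image review, cut at about 43% in these data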;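 further: 0% = TNF-stimulated DMSO wells and 100% = unstimulated control wells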
IL1B NFkB inh: inhibitors of IL-1B driven NFkB p65 nuclear import, primary screen, imaging, HUVEC, IL-1B stimulus, high-content imaging; inhibition, % at 2 µM; actives 0.43% (n = 94,000); HUVEC IL-1B NFkB p65 nuclear translocation imaging; AID 796, 2007;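 active means inhibition above about 30% together with a positive call from visual inspection of the well image, limit read from the data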;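 further: nuclear over cytoplasmic p65 intensity ratio measured by imaging; 0% = IL-1B stimulated DMSO wells and 100% = unstimulated DMSO wells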
HUVEC tox IL1B: cytotoxicity in IL-1B stimulated HUVEC, primary screen, cytotoxicity control for IL-1B NFkB translocation project, imaging, Hoechst nuclear count, IL-1B stimulus | HUVEC cell count loss | cell count reduction, % at 2 µM | actives 0.41% (n = 94,000);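 active means cell count reduction more than 3 SD above the screen-wide mean, cut at about 70% in these data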;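 further: normalized per plate to untreated control cells as the no-loss baseline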
HUVEC tox TNFa: cytotoxicity in TNFa-stimulated HUVEC, primary screen, cytotoxicity control for VCAM1 expression modulator project, imaging, Hoechst nuclei count; actives 0.17% (n = 93,000); HUVEC TNFalpha-stimulated, Hoechst cell count; cell count reduction, % at 2 µM; AID 848, 2007;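 active means cell count reduction exceeding the screen mean by over 5 SD, scaled to untreated wells per plate, cut at about 78% in these data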;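 further: cells counted after 24 h of TNF alpha exposure following the 1 h pretreatment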
IL1B NFkB pot: enhancers of NFkB p65 translocation in HUVEC – imaging, IL-1B stimulus, high-content imaging, primary screen. HUVEC IL-1B NFkB p65 nuclear translocation imaging. activation, % at 2 µM. actives 0.3% (n = 94,000). AID 819, 2007;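 active means activation above 40%, about the mean plus 3 SD, also judged a hit on visual image review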;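 further: percent activation is computed from the nuclear over cytoplasmic p65 intensity ratio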
Active calls of the source: *; x = not tested or not shown. Most compounds without a hit are left out; they make up all but 1.7% or so of the library.

SMILES | VCAM1 TNFa inh | E-sel TNF inh | IL1B NFkB inh | HUVEC tox IL1B | HUVEC tox TNFa | IL1B NFkB pot
CC1=C(C(=O)N2CCOCC2)C(c2ccc(C)cc2)NC(=S)N1 (stereo unspecified) | x | -18 | x | x | x | x
NS(=O)(=O)c1ccc(CNC(=O)CC23CC4CC(CC(C4)C2)C3)cc1 | -6 | -5 | 32* | 12 | -20 | -32
CSc1nc2nccc(-c3ccc(Oc4ccccc4)cc3)n2n1 | 86* | 1 | -10 | -11 | -42 | 11
COc1ccc(C2C(C(=O)Nc3ccc4c(c3)OCCO4)c3ccccc3C(=O)N2C)cc1 (stereo unspecified) | 0 | 14 | -1 | 5 | -5 | 1
Cc1cc(C(=O)NC2CCCc3ccccc32)c(C)o1 (stereo unspecified) | 5 | 5 | -15 | -26 | 11 | 15
c1ccc2c(NC3=NCCCCS3)cccc2c1 | -10 | -6 | 2 | -14 | -9 | -2
Cc1ccc(CSc2nc3nc(C)cc(C)c3c(=O)[nH]2)cc1 | x | 2 | x | x | x | x
COc1cccc(C(=O)Oc2cc(N)n(S(=O)(=O)c3ccc(C)cc3)n2)c1OC | -4 | -29 | 32* | -4 | -14 | -33
O=C(CC(c1ccccc1)c1ccccc1)NCC1CCCO1 (stereo unspecified) | 41* | 23 | -10 | -51 | 10 | 10
Cc1c(Cc2ccccc2)sc(N)c1C(N)=O | 16 | 7 | 98* | 87* | -16 | -98
Cn1c(SCC2CCCCC2)nnc1-c1ccncc1 | x | -59 | x | x | x | x
CCc1nc2ccccc2n1Cc1ccc(OC)c(OC)c1 | 14 | 7 | -22 | -17 | 12 | 22
CC(Nc1ccccc1)c1cc(Cl)ccc1O (stereo unspecified) | 5 | -6 | 91* | 89* | 0 | -91
COc1ccc(C(C)=O)c2c(O)cccc12 | -5 | 0 | -4 | -11 | -30 | 5
Cc1cc(Nc2ccc(Br)cc2F)n2nc(C)nc2n1 | x | -13 | x | x | x | x
CCOC(=O)N1CCN(C(=S)NC(=O)c2cncc(Br)c2)CC1 | x | 89* | x | x | x | x
CN(Cc1ccccc1)S(=O)(=O)c1ccc(NC(=S)NC(=O)C2CCCC2)cc1 | 48* | -3 | 3 | 24 | 16 | -3
COc1ccccc1NC(=O)CC(=O)CSc1nnc(-c2ccc(C)cc2)n1C | 12 | 32 | -14 | -4 | -17 | 14
O=C(O)Cn1cc(C(=O)C2CC2)c2ccccc21 | 12 | 1 | -19 | 82* | -5 | 19
Cc1ccc(/C(O)=C2/C(=O)C(=O)OC2c2ccc(Cl)cc2)cc1 (stereo unspecified) | 0 | 8 | -6 | 5 | 6 | 6
CC(C)(CO)NCC(O)Cn1cc(C=O)c2ccccc21 (stereo unspecified) | x | 90* | x | x | x | x
COCCCNC(=O)c1nc2c(nnn2Cc2cc(C)ccc2C)c(=O)[nH]1 | 0 | -5 | -41 | 93* | -12 | 41*
CCOC(=O)C(C)(C)N(Cc1ccc(Cl)cc1)S(=O)(=O)c1ccc(Cl)c([N+](=O)[O-])c1 | x | 0 | x | x | x | x
O=C(c1cccc(F)c1)N1CCN(Cc2ccco2)CC1 | -31 | x | -40 | -27 | -17 | 40*
CCOC(=O)C1=C(c2ccccc2)N(C)C(=O)NC1c1ccc(O)c(OC)c1 (stereo unspecified) | 15 | 66* | -1 | -4 | -13 | 1
SMILES | VCAM1 TNFa inh | E-sel TNF inh | IL1B NFkB inh | HUVEC tox IL1B | HUVEC tox TNFa | IL1B NFkB pot
Cc1cccc(NC(=O)CC2SC(=O)N(c3ccccc3)C2=O)c1 (stereo unspecified) | 96* | 2 | 3 | 2 | 78* | -3
Cc1c(C(=O)N2CCc3ccccc3C2)oc2ccc(S(=O)(=O)N3CC(C)CC(C)C3)cc12 (stereo unspecified) | x | 26 | x | x | x | x
CCCN1C(=O)CC(C(=O)OC)=C1C | 11 | 5 | -3 | -53 | -14 | 3
Cc1[nH]n(-c2c(Cl)cc(Cl)cc2Cl)c(=O)c1C=Nc1ccc(S(=O)(=O)N2CCOCC2)cc1 | x | 29 | x | x | x | x
CN(C)S(=O)(=O)c1ccc2c(c1)c(=O)c(C(=O)N1CCOCC1)cn2C | 11 | x | 66* | -76 | -42 | -66
Cc1cccc(OCCN2CSC(=S)N(C)C2)c1 | 43* | x | -33 | -1 | 14 | 33
CCOC(=O)CCc1c(C)c2c(C)nn(-c3ccccc3)c2[nH]c1=O | 10 | x | 32* | -38 | -29 | -32
COc1ccc(-n2c(=S)[nH]c3cc(C(=O)NCc4ccco4)ccc3c2=O)cc1OC | 3 | 67* | -19 | 14 | 3 | 19
CC(c1ccco1)N(C(=O)C12CC3CC(CC(C3)C1)C2)c1ccccn1 (stereo unspecified) | 8 | 100* | -8 | -6 | -10 | 8
C=CCn1c(SC(C)CC)nc(O)cc1=O (stereo unspecified) | 1 | -19 | -7 | 8 | -12 | 7
COC(=O)c1c[nH]n2c(=O)c(Cl)c(C)nc12 | x | -17 | x | x | x | x
N/C(=N\OC(=O)CCC1CCCC1)c1cccc([N+](=O)[O-])c1 | x | 4 | x | x | x | x
COc1ccccc1N1CCN(c2cc(N3CCCC3)nc(C)n2)CC1 | 12 | 100* | -30 | -8 | 29 | 30
COC(=O)CN(c1cccc(F)c1)S(C)(=O)=O | -6 | 1 | -71 | 0 | -14 | 71*
CC(C)(C)NC(=S)NC(=O)C12CC3CCC(CC(C3)C1)C2 | x | 4 | x | x | x | x
O=C1CC(=O)N(Cc2ccco2)C(=S)N1 | 1 | 10 | 32* | 5 | 56 | -32
Cc1cccc(OCC(=O)O/N=C(\N)Cc2ccc(Cl)cc2)c1 | 33 | 12 | -25 | 2 | 0 | 25
COc1ccc(Br)cc1CN(C)CC(=O)Nc1c(Cl)cccc1Cl | x | 68* | x | x | x | x
CN(CC(=O)O)S(=O)(=O)c1ccc(F)cc1 | -14 | -10 | -4 | -28 | -10 | 4
C=C(C)c1cccc(C(C)(C)NC(=O)Nc2ncccn2)c1 | 99* | -52 | 0 | -13 | 95* | 0
COc1ccc2c(c1)-c1c(ssc1=S)C(C)(C)N2 | -26 | -17 | 20 | 94* | 14 | -20
O=C(NN=C1CCN(Cc2ccccc2)CC1)c1ccccc1 | x | 68* | x | x | x | x
CC(C)COc1ccc(C/C(N)=N/n2cnnc2)cc1 | x | -14 | x | x | x | x
COc1ccc(-c2cc3ccccc3oc2=O)cc1NC(=O)c1ccc(Br)o1 | 8 | 5 | -19 | -10 | -30 | 19

From PubChem
